From PubChem BioAssay (Tox21)
Records with an inconclusive call do not appear. Calls of active or inactive are those of the source. Unless noted, calls come from the whole dose curve; as a rule, active = well fitted curve in the direction sought with a large enough effect in the repeat runs; inconclusive = weak or mixed curves; inactive = no such curve, though single readings can be large; an effect the other way counts as inactive or inconclusive.

Key:
[1] = biological target: Luciferin 4-monooxygenase (Photinus pyralis) (UniProt P08659); test: qHTS assay to identify small molecule inhibitors of firefly luciferase (AID 1224835); note: nearly all actives have a fitted effect of over 25% in size; conditions: purified P. pyralis luciferase, luminescence inhibition; series mostly up to 115 µM
Outline: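 Inhibition of purified Photinus luciferase is measured by luminescence. Substrate levels (D-luciferin, ATP) sit at their KM values. Each compound is tested in a concentration series.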

[2] = qHTS assay to identify small molecule antagonists of the constitutive androstane receptor (CAR) signaling pathway - cell viability counter screen (AID 1224837); conditions: HepG2-CYP2B6-hCAR viability, CellTiter-Fluor, 23 h, co-treated with 50 nM CITCO; series mostly up to 92.4 µM; note: nearly all actives have a fitted effect of over 45% in size
Outline: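 To flag cytotoxic false antagonists, HepG2 hCAR/CYP2B6-2.2kb cells were treated 23 hr with 15-concentration compound series and 50 nM CITCO at 37 C/5% CO2; CellTiter-Fluor fluorescence was the measured end point.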

[3] = qHTS assay to identify small molecule antagonists of the estrogen related receptor signaling pathway with the pleiotropic PPARgamma coactivator (PGC) from Tox21 10K library - cell viability counter screen (AID 1224840; active = well fitted cell-killing curve with a large enough effect in the repeat runs, not every such curve was filed as active; note: nearly all actives have a fitted effect of over 40% in size); conditions: PGC/ERR reporter cells viability, CellTiter-Fluor, 17.5 h; series mostly up to 92.4 µM
Outline: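 Seeded PGC/ERR cells (2,000/well, 6 h, 37 C/5% CO2) get compound by pin tool; 17.5 h incubation at 37 C; CellTiter-Fluor added, 30 min, fluorescence measured.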

[4] = biological target: Thyrotropin receptor (Homo sapiens) (UniProt P16473); test: qHTS assay to identify small molecule agonists of the thyroid stimulating hormone receptor (TSHR) signaling pathway (AID 1224843; calls by dose curve; note: nearly all actives have a fitted effect of over 45% in size); conditions: TSHR-HEK293 cells, cAMP HTRF, agonist mode, 30 min; series mostly up to 92.4 µM
Outline: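 Agonist activity read as cAMP rise via d2/cryptate HTRF competition, 1 h room-temperature detection, in HEK293 cells expressing TSHR. Fifteen-point titrations, each run in triplicate, with a 30 min room-temperature incubation beforehand.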

[5] = qHTS assay to identify small molecule agonists of the hypoxia (HIF-1) signaling pathway - cell viability counter screen (AID 1224844; calls by dose curve; note: nearly all actives have a fitted effect of over 50% in size); conditions: HRE-bla ME-180 viability, CellTiter-Glo luminescence, 17 h; series mostly up to 76.8 µM
Outline: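 HRE-bla ME-180; 0.5% dFBS; cpd 17 h, 37C, 5% CO2; CellTiter-Glo lum., 30 min RT, post-FRET read, same wells.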

[6] = qHTS assay to identify small molecule agonists of the constitutive androstane receptor (CAR) signaling pathway - cell viability counter screen (AID 1224836); conditions: HepG2-CYP2B6-hCAR viability, CellTiter-Fluor, 23 h, PK11195 added to every well; series mostly up to 92.4 µM; note: nearly all actives have a fitted effect of over 45% in size
Outline: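 23 h treatment, 37 C, 5% CO2. Cell line: HepG2 stably expressing hCAR with a CYP2B6-2.2kb construct. Co-treatment: PK11195, 0.75 uM final. Read-out: CellTiter-Fluor fluorescence intensity.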

[7] = biological target: Nuclear receptor subfamily 1 group I member 3 (Homo sapiens) (UniProt Q14994); test: qHTS assay to identify small molecule antagonists of the constitutive androstane receptor (CAR) signaling pathway (AID 1224838); conditions: HepG2-CYP2B6-hCAR luciferase, CITCO-stimulated, 24 h; series mostly up to 92.4 µM;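 note: HepG2 cells stably expressing hCAR with CYP2B6 luciferase reporter stimulated by CITCO; nearly all actives have a fitted effect of over 40% in size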
Outline: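 Human hepatoma HepG2 cells expressing hCAR and a CYP2B6 promoter (2.2 kb) luciferase construct; compound titration (15 points) with 50 nM CITCO final, 24 h at 37 C/5% CO2; luminescence via ONE-Glo after 30 min at room temperature.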

[8] = biological target: Nuclear receptor subfamily 1 group I member 3 (Homo sapiens) (UniProt Q14994); test: qHTS assay to identify small molecule agonists of the constitutive androstane receptor (CAR) signaling pathway (AID 1224839); conditions: HepG2 hCAR CYP2B6-luciferase, agonist mode, 24 h; series mostly up to 92.4 µM;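 note: HepG2 cells stably carrying human CAR and a CYP2B6 luciferase reporter; nearly all actives have a fitted effect of over 15% in size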
Outline: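 Compounds tested at 15 concentrations on HepG2 cells stably harbouring hCAR and CYP2B6-2.2kb reporter constructs, co-treated with PK11195 (0.75 uM final), 24 h at 37 C; luminescent reporter signal quantified.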

[9] = qHTS assay to identify small molecule antagonists of the estrogen related receptor signaling pathway with the pleiotropic PPARgamma coactivator (PGC) from Tox21 10K library (AID 1224841; call rule not given here; note: actives are mostly falling curves and most rising ones were filed inactive; nearly all actives have a fitted effect of over 50% in size); conditions: PGC/ERR reporter cell line, ONE-Glo luciferase, 18 h; series mostly up to 92.4 µM
Outline: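 Test chemicals dissolved in DMSO were applied to pre-incubated (6 h) PGC/ERR cells at 2,000 cells/well for an 18 h, 37 C treatment; reporter luminescence was then read using One-Glo.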

[10] = qHTS assay to identify small molecule agonists of the estrogen related receptor signaling pathway with the pleiotropic PPARgamma coactivator (PGC) from Tox21 10K library (AID 1224842); conditions: PGC/ERR reporter cell line, luciferase ONE-Glo, 18 h; series mostly up to 92.4 µM; note: nearly all actives have a fitted effect of over 15% in size
Outline: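 Luminescence from One-Glo (30 min, room temperature) measured after PGC/ERR cells had 18 h at 37 C with pinned compound (23 nL in DMSO). Cells had been seeded at 2,000 per well and pre-incubated 6 h.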

Measured: Potency

Sequence of Thyrotropin receptor (Homo sapiens) (P16473 whole entry, looked up): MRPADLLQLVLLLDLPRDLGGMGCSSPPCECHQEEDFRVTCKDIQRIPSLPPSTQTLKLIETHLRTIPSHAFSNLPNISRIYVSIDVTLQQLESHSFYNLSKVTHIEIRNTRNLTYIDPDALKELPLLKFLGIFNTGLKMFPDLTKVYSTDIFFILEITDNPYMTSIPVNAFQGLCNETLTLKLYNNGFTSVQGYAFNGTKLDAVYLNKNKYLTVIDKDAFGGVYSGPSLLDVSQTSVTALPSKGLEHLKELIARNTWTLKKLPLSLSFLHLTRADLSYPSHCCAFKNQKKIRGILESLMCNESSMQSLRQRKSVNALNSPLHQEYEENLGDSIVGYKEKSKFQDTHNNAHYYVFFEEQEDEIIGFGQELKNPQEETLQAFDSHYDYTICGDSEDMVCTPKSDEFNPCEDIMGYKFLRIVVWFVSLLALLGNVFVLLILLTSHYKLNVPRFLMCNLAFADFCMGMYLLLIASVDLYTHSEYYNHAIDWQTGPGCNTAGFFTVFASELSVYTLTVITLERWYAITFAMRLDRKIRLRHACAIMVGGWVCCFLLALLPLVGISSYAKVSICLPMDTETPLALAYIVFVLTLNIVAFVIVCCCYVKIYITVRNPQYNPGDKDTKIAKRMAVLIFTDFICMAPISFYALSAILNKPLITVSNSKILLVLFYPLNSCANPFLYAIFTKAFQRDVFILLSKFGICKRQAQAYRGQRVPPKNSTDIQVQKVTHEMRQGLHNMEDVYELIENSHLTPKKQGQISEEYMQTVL
Sequence of Nuclear receptor subfamily 1 group I member 3 (Homo sapiens) (Q14994 whole entry, looked up): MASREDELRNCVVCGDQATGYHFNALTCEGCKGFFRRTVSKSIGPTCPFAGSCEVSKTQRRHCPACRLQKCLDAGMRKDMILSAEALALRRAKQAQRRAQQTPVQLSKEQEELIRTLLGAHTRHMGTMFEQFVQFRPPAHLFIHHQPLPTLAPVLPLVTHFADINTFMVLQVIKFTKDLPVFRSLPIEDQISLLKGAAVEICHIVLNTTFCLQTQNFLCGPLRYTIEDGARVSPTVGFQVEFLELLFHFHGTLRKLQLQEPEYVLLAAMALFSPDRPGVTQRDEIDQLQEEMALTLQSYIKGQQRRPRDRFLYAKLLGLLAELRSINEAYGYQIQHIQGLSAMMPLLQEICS
Sequence of Luciferin 4-monooxygenase (Photinus pyralis) (P08659 whole entry, looked up): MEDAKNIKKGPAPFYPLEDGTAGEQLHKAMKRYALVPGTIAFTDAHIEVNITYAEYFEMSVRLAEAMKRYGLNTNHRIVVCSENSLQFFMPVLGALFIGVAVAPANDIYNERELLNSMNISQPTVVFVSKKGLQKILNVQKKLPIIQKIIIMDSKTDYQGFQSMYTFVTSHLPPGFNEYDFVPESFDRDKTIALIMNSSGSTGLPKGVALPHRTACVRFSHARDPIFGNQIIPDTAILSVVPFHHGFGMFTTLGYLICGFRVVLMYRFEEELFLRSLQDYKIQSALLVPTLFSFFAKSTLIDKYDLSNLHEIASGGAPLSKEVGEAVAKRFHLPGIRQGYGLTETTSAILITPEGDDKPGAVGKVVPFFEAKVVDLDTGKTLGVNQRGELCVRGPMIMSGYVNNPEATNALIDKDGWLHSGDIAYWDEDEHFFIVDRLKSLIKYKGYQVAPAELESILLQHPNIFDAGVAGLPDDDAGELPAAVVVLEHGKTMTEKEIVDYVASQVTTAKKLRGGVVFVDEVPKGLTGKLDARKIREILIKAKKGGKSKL

CC(N)C12CC3CC(CC(C3)C1)C2 (stereo not drawn)
inactive: [1] | [2] | [3] | [4] | [5]

c1coc(CNc2ncnc3nc[nH]c23)c1
inactive: [1] | [4] | [5]

CC(C)=CCC/C(C)=C/C#N
not listed: [1] | [9] | [10]
inactive: all other assays above

CC(COc1ccccc1)NN (stereo not drawn)
not listed: [1] | [8]
inactive: all other assays above
